This is a sample that favours compounds with a hit; in the whole collection about 1% have one here.
Efflux pump mplx – antifungal efflux pump inhibition, Nile Red retention | S. cerevisiae Candida pump triplex | inhibition, % at 10 µM | 330,000 tested, 0.44% active | AID 485275;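 active = plate passing quality check with inhibition over a set limit, or well fluorescence over plate mean plus 4 SD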;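 also: Nile Red retained in pooled yeast measured as flow cytometry median fluorescence; higher means more Nile Red kept so more efflux inhibition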
GC-A act – GC-A (human) enzyme activation. 370,000 tested, 0.14% active. P16066. AID 1671463. activation, % at 10 µM. HEK293 GC-A cells, cGMP TR-FRET, EC30 ANP; 0% at EC30 ANP, 100% saturating ANP; in the data active = activation above about 40%
HSV augment – HSV replication enhancement | HSV replication augmentation in cells, fold increase | AID 1956 | maximum fold increase | 220,000 tested, 0.005% active; in the data active = maximum fold increase above about 1.5; inconclusive = no clear call, values can overlap the other calls; tested in PC3 cells
GC-B act – GC-B (human) receptor activation; HEK293-GC-B cells, CNP EC30, cGMP TR-FRET; 0% at EC30 CNP, 100% saturating CNP; P20594; activation, % at 10 µM; 370,000 tested, 0.11% active;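 active = activation at 10 µM reaching about 35% in either raw or pattern-adjusted values, limit read from the data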
H9c2 TAG inh – inhibitors of triacylglycerol accumulation | H9c2 cells, Nile Red lipid (TAG) fluorescence; cells loaded with 200 µM oleic acid | inhibition, % at 12.5 µM | 230,000 tested, 0.66% active | AID 651582;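 active = pattern-corrected inhibition of lipid staining of at least 50% with the nuclear-stain viability signal not falling by more than 50%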
A1 inh – inhibitors of the anti-apoptotic protein A1, read as caspase activation; MEF A1-2A-BIM cells, Caspase-Glo 3/7 luminescence, 3 h; percent of clofoctol response, vehicle zero; 330,000 tested, 0.066% active; caspase activation, % (concentration not given with the values);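 active = over half of replicate activation scores above 10%, or exactly half above 10 with the replicate mean above 10; inconclusive = replicate mean below 10 yet half the replicates above 10; inactive = over half of replicates below 10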
Each line names hits and unclear results; the compound was inactive in the other large screens.

Cc1cccc2c(C(=O)N3CCCCC3)cc(-c3ccccc3)nc12	none (no result: HSV augment, H9c2 TAG inh)
Cc1nn(Cc2ccc(F)cc2)c2sc(C(=O)Nc3ccc(N4CCOCC4)cc3N3CCOCC3)cc12	GC-B act 40.1
Cc1ccc(C(=O)CC2(O)C(=O)N(Cc3ccccc3)c3ccccc32)o1 (centres undefined)	none
COc1ccc(C(=O)c2no[n+]([O-])c2C(=O)c2ccc(OC)cc2)cc1	H9c2 TAG inh 54
CCC1CCCCN1S(=O)(=O)c1ccc(NC(=O)c2nc(S(C)(=O)=O)ncc2Cl)cc1 (centres undefined)	GC-A act 42, A1 inh 11 (no result: HSV augment, H9c2 TAG inh)
CCCCn1c(SCC(=O)NCc2ccco2)nc2c(sc3ccccc32)c1=O	none (no result: H9c2 TAG inh)
Fc1ccc(Cn2ccc3ccc(-c4ccc5ccn(Cc6ccc(F)cc6)c5c4)cc32)cc1	none (no result: Efflux pump mplx, HSV augment, H9c2 TAG inh, A1 inh)
COC(=O)c1cc(S(=O)(=O)N2CCN(C(C)=O)CC2)cn1C	none (no result: Efflux pump mplx, HSV augment, H9c2 TAG inh, A1 inh)
CC1(C)CC(=O)C=C(C#CC2(O)CCCCC2)C1	H9c2 TAG inh 56.5 (no result: Efflux pump mplx, HSV augment, A1 inh)
O=C(NCCc1c[nH]c2ccccc12)OCc1cn(-c2cccc(Cl)c2)nn1	none (no result: Efflux pump mplx, HSV augment, H9c2 TAG inh, A1 inh)
COC(=O)c1ccc2c(=O)n(Cc3ccco3)c(SCC(=O)Nc3ccc(C)c(Cl)c3)nc2c1	A1 inh 17.2 (no result: H9c2 TAG inh)
O=C(COc1ccc(Cl)cc1)Nc1ccc2oc(-c3ccncc3)nc2c1	none
Cc1c(N=C2N=C(NC(=O)NC(C)(C)C)c3ccccc32)c(=O)n(-c2ccccc2)n1C	GC-A act 84
Cc1ccccc1Cn1cc(CN2[C@H](Cc3ccccc3)COc3cc(Br)ccc3S2(=O)=O)nn1	none (no result: Efflux pump mplx, HSV augment, H9c2 TAG inh, A1 inh)
O=C(CN1C(=O)CCC1=O)Nc1nc(-c2ccc(Cl)s2)cs1	GC-A act 54 (no result: H9c2 TAG inh)
Cc1ccc(CN2CCCCC(NC(=O)c3ccc(Br)cc3)C2=O)cc1 (centres undefined)	none (no result: Efflux pump mplx, HSV augment, H9c2 TAG inh, A1 inh)
Cc1cccc(NC(=O)c2nc[nH]c2C(=O)NCc2ccccc2)c1	none (no result: HSV augment)
CCC(Sc1nc2ccccc2[nH]1)C(=O)Nc1cc(C)on1 (centres undefined)	none (no result: H9c2 TAG inh)
O=C(Nc1ccc(F)cc1)OCc1cn(Cc2ccccc2F)nn1	none (no result: Efflux pump mplx, HSV augment, H9c2 TAG inh, A1 inh)
CC(C)(C)C1CCC(CN2C(Nc3ccccc3)=NC[C@@H]2Cc2ccccc2)CC1 (some centres undefined)	H9c2 TAG inh 113 (no result: HSV augment)
CCN1C(=O)[C@@H]2Cc3c([nH]c4ccccc34)C(c3cc(OC)c(OC)c(OC)c3)N2C1=S (some centres undefined)	none (no result: HSV augment, H9c2 TAG inh)
c1cc2ccn(CC3CC3)c2cc1-c1ccc2ccn(CC3CC3)c2c1	GC-B act 38 (no result: Efflux pump mplx, HSV augment, H9c2 TAG inh, A1 inh)
CCOc1cccc(/C=N\NC(=O)Cc2cccs2)c1O	none (no result: Efflux pump mplx, HSV augment, H9c2 TAG inh, A1 inh)
CC(C)CCCCCCCCCCCCC(=O)NCC(=O)NC1C(C)OC(Nc2ncnc3nc[nH]c23)C(O)C1O (centres undefined)	H9c2 TAG inh 72 (no result: Efflux pump mplx, HSV augment, A1 inh)
CC(C)(C)[C@H](N)C(=O)N[C@H]1CCC2C3CC=C4C[C@@H](O)CC[C@]4(C)C3CC[C@@]21C (some centres undefined)	A1 inh 11.4 (no result: HSV augment)
CC(=O)Nc1ccc(-c2csc(NC(=O)C3CSC4(C)CCC(=O)N34)n2)cc1 (centres undefined)	none (no result: HSV augment)
COc1ccc(CNC(=O)OC2CC3CC2[C@H]2CCCCN2C3)cc1 (some centres undefined)	none (no result: Efflux pump mplx, HSV augment, H9c2 TAG inh, A1 inh)
O=C(CSc1nc2cc(Cl)ccc2c(=O)n1Cc1ccco1)Nc1ccc(S(=O)(=O)N2CCOCC2)cc1	none (no result: H9c2 TAG inh)
CN(C)CCC(=O)c1ccc(Cl)cc1	GC-A act 61.7
CCOC(=O)C1CCN(S(=O)(=O)c2ccc3c(c2)CCN3C(C)=O)CC1	none (no result: HSV augment, H9c2 TAG inh)
O=C(Nc1ccc(Br)cc1)OCCCN1CCC2(CCCCC2)C1=O	none (no result: Efflux pump mplx, HSV augment, H9c2 TAG inh, A1 inh)
COC(=O)C1CN(Cc2cn(Cc3ccc(C)cc3)nn2)CCS(=O)(=O)N1Cc1ccc(OC)cc1 (centres undefined)	none (no result: Efflux pump mplx, HSV augment, H9c2 TAG inh, A1 inh)
CCOC(=O)c1c(C)[nH]c(C(=O)OC(C)C(=O)Nc2ccc(C)cc2)c1C (centres undefined)	none (no result: Efflux pump mplx, HSV augment, A1 inh)
O=C(CN(CCc1ccccc1)S(=O)(=O)c1ccc(Cl)s1)N1CCOCC1	none (no result: Efflux pump mplx, HSV augment, H9c2 TAG inh, A1 inh)
N#C/C(=C/c1ccc(-c2cc(C(=O)O)cc(C(=O)O)c2)o1)c1nc2ccccc2s1	Efflux pump mplx 0.8, HSV augment inconclusive (no result: GC-A act, GC-B act, H9c2 TAG inh)
COC(=O)c1ccc(C2c3[nH]c4ccccc4c3C[C@H]3C(=O)N(C4CC4)CC(=O)N23)cc1 (some centres undefined)	GC-A act 55 (no result: HSV augment, H9c2 TAG inh)
O=C(NC1CCCCN(Cc2cccc(C(F)(F)F)c2)C1=O)c1ccc(Cl)cc1 (centres undefined)	none (no result: Efflux pump mplx, HSV augment, H9c2 TAG inh, A1 inh)
Oc1ccc(N=Nc2ccc3c(c2)OCCO3)c2ncccc12	H9c2 TAG inh 78.5
O=C(CN1C(=O)CCSc2ccccc21)Nc1ccccc1	none (no result: H9c2 TAG inh)
CCn1c(SCC(O)c2ccccc2)nnc1-c1ccccc1 (centres undefined)	none (no result: H9c2 TAG inh)
COC(=O)c1c(NC(=O)c2ccco2)sc(C(=O)N2CCCC2)c1C	none (no result: H9c2 TAG inh)
C[C@@H]1C[C@H]2[C@@H](C)C(=O)N3[C@H](c4ccccc4)[C@H](C)C[C@H]3[C@@H](C)C(=O)N2[C@@H]1c1ccccc1	none (no result: Efflux pump mplx, HSV augment, H9c2 TAG inh, A1 inh)
O=C(O)c1ccc(N/N=C/c2ccc(-c3ccc(Cl)cc3Cl)o2)cc1	H9c2 TAG inh 53
Cn1c(N)c(C(=O)COC(=O)c2cc(C3CC3)nc3ccccc23)c(=O)n(C)c1=O	GC-B act 36.2
COc1ccc(-c2nc(NC(=O)CSc3nnc4ccccn34)ns2)cc1	GC-B act 45 (no result: H9c2 TAG inh)
c1ccc(CCNc2ccnc3cc4ccccc4cc23)cc1	H9c2 TAG inh 103.7 (no result: Efflux pump mplx, A1 inh)
Cc1ccc2c(c1)Oc1ccc(NC(=O)CCl)cc1C(=O)N2	H9c2 TAG inh 55.8
COC(=O)C1CN(C2CCCC2)CCS(=O)(=O)N1Cc1cn(Cc2ccc(C)cc2)nn1 (centres undefined)	none (no result: Efflux pump mplx, HSV augment, H9c2 TAG inh, A1 inh)
Cc1ccc(-c2nc3cnccn3c2Nc2ccccc2)o1	GC-B act 32
Cc1ccc2nc(NCc3ccccc3)[nH]c2c1	H9c2 TAG inh 60
CC(C)C(=O)N[C@H]1CCC2C3CC=C4C[C@@H](O)CC[C@]4(C)C3CC[C@@]21C (some centres undefined)	none (no result: HSV augment)
CC(C)CN1C(=O)C[C@@]2(C(=O)N(C)c3ccc(NC(=O)C(F)(F)F)cc32)C1c1ccccc1 (some centres undefined)	none (no result: Efflux pump mplx, HSV augment, H9c2 TAG inh, A1 inh)
C[C@@H](NC(=O)c1ncn2c1c(=O)[nH]c1ccc(Br)cc12)c1ccccc1	GC-B act 39.8 (no result: Efflux pump mplx, HSV augment, A1 inh)
Cc1ccc(C(C(=O)NC2CCCC2)N(C(=O)c2csnn2)C2CCCC2)o1 (centres undefined)	none (no result: H9c2 TAG inh)

Compound activity as filed in PubChem.
